Drawing on PubChem BioAssay, this text covers growth inhibition, inhibition and outcome for 20 compounds.

The nature of assay [1]: antimalarial activity against Dd2 strain (AID 2302;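 active = growth inhibition above 50% at the single 2 µM test dose, taken to imply half-maximal potency below 2 µM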;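 note: 0% = DMSO untreated growth and 100% = chloroquine plus artemisinin killed control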). As to conditions: P. falciparum Dd2 in RBCs, LDH growth readout, 72 h; at 2 µM; hits give high values.
Assay [2] in a line: human hepatoma cell viability loss – ATP luminescence, cytotoxicity control for P. falciparum antimalarial project, primary screen (AID 2303;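 active = inhibition above 50%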;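 note: 0% = DMSO wells and 100% = digitonin-killed cells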). The note with it: HepG2 viability, 24-48 h, at 10 µM, hits give high values.
For assay [3], the target named is L-lactate dehydrogenase (Plasmodium falciparum (isolate CDC / Honduras)) (UniProt Q27743). Kind of assay: PfLDH activity inhibition – cell lysate, 3D7 strain, counter-screen for P. falciparum growth inhibition project (AID 2304).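 Note: 0% = vehicle and 100% = reference inhibitor.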 The note with it: P. falciparum 3D7 crude extract, LDH APAD/NBT absorbance; at 2 µM; hits give high values. (Counterscreens check selectivity or assay interference.)

The nature of assay [4]: inhibition of 3D7 malaria parasite growth – strain 3D7 (AID 2306).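 Note: 0% = DMSO wells and 100% = chloroquine plus artemisinin control wells.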 The note with it: P. falciparum 3D7 erythrocytic growth, LDH absorbance, 72 h; at 2 µM; hits give high values.
Assay [5] has as its target Calcium-dependent protein kinase 1 (Plasmodium falciparum (isolate 3D7)) (UniProt P62344). Kind of assay: PfCDPK1 kinase inhibitors, biochemical, TCAMS library (AID 1159585; cut-off not given, nearly all actives have IC50 up to about 0.98 µM;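 note: inhibitors leave more ATP so luminescence rises with inhibition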). As to conditions: recombinant PfCDPK1, Kinase-Glo ATP depletion luminescence. On the technique in general: Kinase-Glo measures the ATP left after a reaction by luminescence.
Assay [6] addresses Plasmodium falciparum protein kinase 6 (PK6, PF3D7_1337100) (UniProt Q8IDW1). Kind of assay: PfPK6 kinase inhibitors, biochemical, TCAMS library (AID 1159586). As to conditions: recombinant PfPK6, Kinase-Glo ATP depletion luminescence.
Assay [7] has as its target Protein kinase 7 (PK7), Plasmodium falciparum 3D7 (PF3D7_0213400) (UniProt Q7YTF7). Kind of assay: inhibition of Plasmodium PK7 catalytic activity – biochemical, TCAMS antimalarial set, Kinase-Glo luminescence (AID 1159587). As to conditions: recombinant PfPK7, Kinase-Glo ATP depletion luminescence.
Assay [8] deals with Calcium-dependent protein kinase 4 (Plasmodium falciparum (isolate 3D7)) (UniProt Q8IBS5). Kind of assay: PfCDPK4 kinase inhibitors, biochemical, TCAMS library (AID 1159588; cut-off not given, nearly all actives have IC50 up to about 0.91 µM). As to conditions: recombinant PfCDPK4, Kinase-Glo ATP depletion luminescence.

Unmarked numbers belong to inactive results. For some of these results: Potency and affinity values are given separately. Active and inactive are the calls of the source. Unless noted, the rule behind the calls is not given here.

Calcium-dependent protein kinase 1 (Plasmodium falciparum (isolate 3D7)), sequence (P62344 whole entry, looked up): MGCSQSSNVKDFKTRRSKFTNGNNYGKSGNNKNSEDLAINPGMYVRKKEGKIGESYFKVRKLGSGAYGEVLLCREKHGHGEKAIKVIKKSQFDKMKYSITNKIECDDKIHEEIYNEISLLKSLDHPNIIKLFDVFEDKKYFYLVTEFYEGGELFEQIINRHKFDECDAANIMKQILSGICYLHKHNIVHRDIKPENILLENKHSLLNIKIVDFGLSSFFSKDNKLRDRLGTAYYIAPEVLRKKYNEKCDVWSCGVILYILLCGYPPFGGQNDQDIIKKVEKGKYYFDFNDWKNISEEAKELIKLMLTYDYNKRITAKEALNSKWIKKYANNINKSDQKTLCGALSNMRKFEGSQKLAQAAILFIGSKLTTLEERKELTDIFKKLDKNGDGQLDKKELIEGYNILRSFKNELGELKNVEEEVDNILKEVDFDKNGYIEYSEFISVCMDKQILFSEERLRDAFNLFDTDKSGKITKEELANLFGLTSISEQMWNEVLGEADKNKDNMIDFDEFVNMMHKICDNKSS
Calcium-dependent protein kinase 4 (Plasmodium falciparum (isolate 3D7)), sequence (Q8IBS5 whole entry, looked up): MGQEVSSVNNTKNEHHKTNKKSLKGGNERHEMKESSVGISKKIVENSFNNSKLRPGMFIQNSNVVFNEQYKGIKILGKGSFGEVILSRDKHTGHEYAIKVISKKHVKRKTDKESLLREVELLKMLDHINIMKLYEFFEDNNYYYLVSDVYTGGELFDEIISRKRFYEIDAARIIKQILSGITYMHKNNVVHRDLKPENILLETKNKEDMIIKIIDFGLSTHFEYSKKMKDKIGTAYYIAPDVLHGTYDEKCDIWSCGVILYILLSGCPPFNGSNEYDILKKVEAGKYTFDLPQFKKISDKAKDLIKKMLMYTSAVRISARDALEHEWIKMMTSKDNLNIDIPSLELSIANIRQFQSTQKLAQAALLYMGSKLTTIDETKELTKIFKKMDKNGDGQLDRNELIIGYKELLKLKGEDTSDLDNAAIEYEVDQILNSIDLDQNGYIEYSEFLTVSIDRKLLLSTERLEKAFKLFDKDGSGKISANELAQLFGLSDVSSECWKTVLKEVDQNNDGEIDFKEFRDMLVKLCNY
Protein kinase 7 (PK7), Plasmodium falciparum 3D7 (PF3D7_0213400), sequence (Q7YTF7 1-343): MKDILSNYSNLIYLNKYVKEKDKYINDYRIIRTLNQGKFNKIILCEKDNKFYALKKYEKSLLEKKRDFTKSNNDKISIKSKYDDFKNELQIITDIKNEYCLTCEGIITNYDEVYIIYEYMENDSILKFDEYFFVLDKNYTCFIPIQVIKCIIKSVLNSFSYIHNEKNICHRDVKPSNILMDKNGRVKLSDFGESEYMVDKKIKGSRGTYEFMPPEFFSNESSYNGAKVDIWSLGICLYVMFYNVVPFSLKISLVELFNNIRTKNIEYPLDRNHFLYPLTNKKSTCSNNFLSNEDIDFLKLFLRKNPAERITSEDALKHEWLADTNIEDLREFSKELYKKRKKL
L-lactate dehydrogenase (Plasmodium falciparum (isolate CDC / Honduras)), sequence (Q27743 whole entry, looked up): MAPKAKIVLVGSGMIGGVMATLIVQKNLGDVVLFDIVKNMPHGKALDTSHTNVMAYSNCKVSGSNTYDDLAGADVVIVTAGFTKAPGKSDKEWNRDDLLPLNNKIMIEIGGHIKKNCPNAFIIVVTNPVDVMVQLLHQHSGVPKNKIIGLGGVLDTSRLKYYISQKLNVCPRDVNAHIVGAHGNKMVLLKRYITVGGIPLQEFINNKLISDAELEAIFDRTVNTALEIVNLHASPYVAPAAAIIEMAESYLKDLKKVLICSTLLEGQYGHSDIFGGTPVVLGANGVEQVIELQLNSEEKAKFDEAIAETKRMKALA
Plasmodium falciparum protein kinase 6 (PK6, PF3D7_1337100), sequence (Q8IDW1 1-305): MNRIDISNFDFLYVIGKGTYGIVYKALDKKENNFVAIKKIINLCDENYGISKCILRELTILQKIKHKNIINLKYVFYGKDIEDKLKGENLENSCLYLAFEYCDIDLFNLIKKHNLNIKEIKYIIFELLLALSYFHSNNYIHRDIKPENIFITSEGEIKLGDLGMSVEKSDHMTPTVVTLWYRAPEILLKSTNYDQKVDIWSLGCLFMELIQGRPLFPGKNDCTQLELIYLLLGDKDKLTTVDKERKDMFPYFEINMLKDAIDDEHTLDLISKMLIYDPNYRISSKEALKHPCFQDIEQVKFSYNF

One may read the inhibition as the relative decrease from the control value, in per cent. In the case of `Cc1cc(Oc2ccc(-n3ccnc3)cc2)nc(N2CCN(CCCN3CCCC3)CC2)n1`, the growth inhibition is 7% in assay [1] and 90% (active) in assay [4]. In addition, the inhibition in assay [2] was 5%; in assay [3], 0%. Moreover, the result in assay [5], in assay [6], in assay [7] and in assay [8] was inactive.
For the compound `CC1CN(Cc2ccc(-c3ccc(-c4nc5ccc(F)cc5[nH]4)s3)cc2)CC(C)O1` (stereo not given), the growth inhibition in assay [1] is 89% (active); in assay [4], 88% (active). The inhibition in assay [2] is 35%; in assay [3] it was -10%. For the same compound, the result in assay [5], in assay [6], in assay [7] and in assay [8] was inactive.
As to `Cc1cccc2[nH]c(-c3ccc(-c4cccc(NC(=O)COc5ccccc5C(N)=O)c4)s3)nc12`, the growth inhibition in assay [1] is 19%; in assay [4] it was 99% (active). Moreover, the inhibition is 80% (active) in assay [2] and -6% in assay [3]. Further, the outcome in assay [5], in assay [6], in assay [7] and in assay [8] was inactive.
Take `COc1ccc2c(NN=Cc3ccccc3Cl)cc(C)nc2c1`: the growth inhibition in assay [1] is 99% (active); in assay [4] it was 101% (active). The inhibition in assay [2] was 5%; in assay [3] it was 2%. The outcome in assay [5], in assay [6], in assay [7] and in assay [8] was inactive.
As for `COc1cc(Cc2cnc(N)nc2N)cc(OC)c1OCCNC(=O)[C@@H](N)CCC(=O)O`, the growth inhibition was -4% in assay [1] and 96% (active) in assay [4]. Also, the inhibition is -1% in assay [2] and -6% in assay [3]. Besides, the result in assay [5], in assay [6], in assay [7] and in assay [8] was inactive.
On to `O=C(CN1CCN(C(=O)c2ccco2)CC1)Nc1ccc(Br)cc1Cl`, for which the growth inhibition in assay [1] is 79% (active); in assay [4], 88% (active). Further, the inhibition in assay [2] is 10%; in assay [3], -6%. Also, the result in assay [5], in assay [6], in assay [7] and in assay [8] was inactive.
In the case of `CN1CCN(c2ccc3nc(-c4ccc(Cc5cc(Cl)ccc5OCc5ccccc5)o4)[nH]c3c2)CC1`, the results for the growth inhibition in assay [1] and in assay [4] were 79% (active) and 102% (active), respectively. In addition, the results for the inhibition in assay [2] and in assay [3] were 27% and 2%, respectively. Moreover, the result in assay [5], in assay [6], in assay [7] and in assay [8] was inactive.
With `O=C(Nc1cccc(N2CCC(NCCCn3ccnc3)CC2)c1)c1cccc(C(F)(F)F)c1`, the results for the growth inhibition in assay [1] and in assay [4] were 2% and 101% (active), respectively. Further, the results for the inhibition in assay [2] and in assay [3] were 8% and 3%, respectively. Besides, the result in assay [5], in assay [6], in assay [7] and in assay [8] was inactive.
With `N#Cc1ccc2c(c1)CCN(CCC1CCC(NC(=O)c3ccc(-c4ccccc4)s3)CC1)CC2` (stereo not given), the growth inhibition was 36% in assay [1] and 99% (active) in assay [4]. Besides, the inhibition in assay [2] is 6%; in assay [3], 0%. The outcome in assay [5], in assay [6], in assay [7] and in assay [8] was inactive.
On to `Cc1cc2ncn(-c3nccc(NCc4ccc(F)cc4)n3)c2cc1C`, for which the growth inhibition in assay [1] was 83% (active); in assay [4], 98% (active). Moreover, the inhibition was 10% in assay [2] and -2% in assay [3]. Further, the outcome in assay [5], in assay [6], in assay [7] and in assay [8] was inactive.
For the compound `COc1ccccc1CNC(=O)c1cc(OC)c(OC)cc1NC(=O)c1cccs1`, the growth inhibition was 71% (active) in assay [1] and 88% (active) in assay [4]. Further, the inhibition is 12% in assay [2] and 3% in assay [3]. Besides, the result in assay [5], in assay [6], in assay [7] and in assay [8] was inactive.
For `Cc1nn(-c2ccc(Cl)cc2)c2[nH]c(CN3CCN(c4cccc(Cl)c4)CC3)cc(=O)c12`, the growth inhibition in assay [1] and in assay [4] was 98% (active) throughout. Moreover, the inhibition in assay [2] was 0%; in assay [3], -3%. For the same compound, the result in assay [5], in assay [6], in assay [7] and in assay [8] was inactive.
Regarding `CCOc1cc(C(=O)NC2CCN(Cc3ccccc3)CC2)ccc1-c1nc2cc(Cl)c(F)cc2[nH]1`, the figures for the growth inhibition in assay [1] and in assay [4] were 51% (active) and 101% (active), respectively. Also, the inhibition in assay [2] was 13%; in assay [3], 4%. The result in assay [5], in assay [6], in assay [7] and in assay [8] was inactive.
Take `NS(=O)(=O)c1ccccc1Nc1nc(Nc2ccc(N3CCOCC3)cc2)nc2c1CCC2`: the growth inhibition in assay [1] was 99% (active); in assay [4], 96% (active). Also, the inhibition in assay [2] was 21%; in assay [3], -1%. The outcome in assay [5], in assay [6], in assay [7] and in assay [8] was inactive.
As to `O=C(Nc1cccc(C(F)(F)F)c1)NC1CCN(c2ccnc3cc(Cl)ccc23)CC1`, the growth inhibition in assay [1] is 47%; in assay [4], 101% (active). The inhibition is 13% in assay [2] and -2% in assay [3]. Also, the result in assay [5], in assay [6], in assay [7] and in assay [8] was inactive.
On to `COc1cc(NCC(O)CNc2cc(Cl)nc3ccccc23)nc2ccccc12` (stereo not given), for which the growth inhibition in assay [1] and in assay [4] was 99% (active) in each case. Moreover, the inhibition in assay [2] is 17%; in assay [3], -2%. The result in assay [5], in assay [6], in assay [7] and in assay [8] was inactive.
For `COc1cc(C2=NN(S(=O)(=O)c3c(C)cc(C)cc3C)CCCC2)ccc1Cl`, the growth inhibition in assay [1] was 76% (active); in assay [4] it was 85% (active). The inhibition is 9% in assay [2] and 1% in assay [3]. Besides, the result in assay [5], in assay [6], in assay [7] and in assay [8] was inactive.
Turning to `COc1cc(OC)cc(-c2nn(-c3ccc([N+](=O)[O-])cc3C#N)c(=S)n2Cc2ccco2)c1`, the growth inhibition in assay [1] and in assay [4] was 100% (active) in each case. The inhibition in assay [2] was 11%; in assay [3] it was -6%. Moreover, the result in assay [5], in assay [6], in assay [7] and in assay [8] was inactive.
On to `CCOc1cc(C)ccc1C1CCN(CCCCNC(=O)c2ccc(-c3ccc(C(F)(F)F)cn3)cc2)CC1`, for which the growth inhibition in assay [1] is 45%; in assay [4], 99% (active). Also, the inhibition is 55% (active) in assay [2] and 5% in assay [3]. For the same compound, the outcome in assay [5], in assay [6], in assay [7] and in assay [8] was inactive.
Consider `CN(Cc1ccc(NC(=O)CCC2CCN(C(=O)/C=C/c3ccc(Cl)c(Cl)c3)CC2)cc1)C1CCOCC1`, for which the growth inhibition in assay [1] was 2%; in assay [4] it was 94% (active). Also, the inhibition in assay [2] is 10%; in assay [3] it was 0%. For the same compound, the result in assay [5], in assay [6], in assay [7] and in assay [8] was inactive.
